Compound activity from PubChem BioAssay.
PLK1 PBD inh: blocks phosphopeptide binding to human PLK1 polo-box domain; Plk1 PBD binding of FITC phosphopeptide, fluorescence polarization; P53350; hit rate 2.8% among 360,000; Potency, µM, inactives show max response, negative = inhibition, hits mostly inhibitors; further: series mostly up to about 57 µM; on the % scale 0 is the no-effect control and ±100 the full control effect; nearly all actives have a fitted effect of over 65% in size
BAZ2B inh: blocks human BAZ2B. AlphaScreen BAZ2B-H3K14Ac peptide displacement. Potency, µM (series often up to 114 µM), for inactives: at the top dose activity change, negative = inhibition, most hits filed as inhibitors. hit rate 4.4% among 360,000. AID 504333; further: on the % scale 0 is the no-effect control and ±100 the full control effect; nearly all actives have a fitted effect of over 60% in size
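Protein-peptide AlphaScreen: BAZ2B 50 nM, b-H3K14Ac 50 nM, 1x PBS pH 7.4 + 0.01% Tween-20. Preincubation 30 min RT; cpd 30 min RT (top 110 uM); beads 20 min RT, light-protected.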
HP1b chromo inh: inhibitors of HP1-beta chromodomain binding to methylated histone tails. P83916. AlphaScreen HP1-beta / biotin-H3K9me3 peptide binding. Potency, µM (doses to about 114 µM), for inactives: at the top dose activity change, negative = inhibition, usual class: inhibitors. hit rate 0.56% among 390,000. AID 540317; further: nearly all actives have a fitted effect of over 70% in size
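AlphaScreen: HP1-beta (50 nM) preformed 30 min with biotin-H3(1-18)K9me3 peptide (50 nM) in PBS pH 7.4, 0.01% Tween-20. Compound added for 30 min at RT, then streptavidin donor/nickel chelate acceptor beads (10 ug/mL) for 30 min.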
Sfp PPTase inh: blocks B. subtilis Sfp PPTase activity; Potency, µM, for inactives: largest response in the series, negative = inhibition, most hits filed as inhibitors; Biochemical Sfp PPTase activity, qHTS; hit rate 3.5% among 310,000; AID 1490;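 further: the enzyme is Sfp with the accession as filed and its product quenches rhodamine fluorescence; 0% = enzyme reaction without inhibitor and -100% = no enzyme wells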
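Compounds were incubated with enzyme (final 15 nM) for 15 min at room temperature before substrate addition started the reaction. Fluorescence at 525 nm excitation, 598 nm emission was recorded immediately and after 30 minutes.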
JMJD2A Tudor inh: blocks the human JMJD2A Tudor domain. O75164. AlphaScreen JMJD2A-Tudor / H3K4me3 peptide binding. Potency, µM (top dose mostly 114 µM), without a hit: at the top dose activity change, negative = inhibition, hits mostly inhibitors. hit rate 4.4% among 390,000. AID 504339; further: on the % scale 0 is the no-effect control and ±100 the full control effect; nearly all actives have a fitted effect of over 50% in size
Target sequence (O75164 whole entry, looked up, the tested form may be a part): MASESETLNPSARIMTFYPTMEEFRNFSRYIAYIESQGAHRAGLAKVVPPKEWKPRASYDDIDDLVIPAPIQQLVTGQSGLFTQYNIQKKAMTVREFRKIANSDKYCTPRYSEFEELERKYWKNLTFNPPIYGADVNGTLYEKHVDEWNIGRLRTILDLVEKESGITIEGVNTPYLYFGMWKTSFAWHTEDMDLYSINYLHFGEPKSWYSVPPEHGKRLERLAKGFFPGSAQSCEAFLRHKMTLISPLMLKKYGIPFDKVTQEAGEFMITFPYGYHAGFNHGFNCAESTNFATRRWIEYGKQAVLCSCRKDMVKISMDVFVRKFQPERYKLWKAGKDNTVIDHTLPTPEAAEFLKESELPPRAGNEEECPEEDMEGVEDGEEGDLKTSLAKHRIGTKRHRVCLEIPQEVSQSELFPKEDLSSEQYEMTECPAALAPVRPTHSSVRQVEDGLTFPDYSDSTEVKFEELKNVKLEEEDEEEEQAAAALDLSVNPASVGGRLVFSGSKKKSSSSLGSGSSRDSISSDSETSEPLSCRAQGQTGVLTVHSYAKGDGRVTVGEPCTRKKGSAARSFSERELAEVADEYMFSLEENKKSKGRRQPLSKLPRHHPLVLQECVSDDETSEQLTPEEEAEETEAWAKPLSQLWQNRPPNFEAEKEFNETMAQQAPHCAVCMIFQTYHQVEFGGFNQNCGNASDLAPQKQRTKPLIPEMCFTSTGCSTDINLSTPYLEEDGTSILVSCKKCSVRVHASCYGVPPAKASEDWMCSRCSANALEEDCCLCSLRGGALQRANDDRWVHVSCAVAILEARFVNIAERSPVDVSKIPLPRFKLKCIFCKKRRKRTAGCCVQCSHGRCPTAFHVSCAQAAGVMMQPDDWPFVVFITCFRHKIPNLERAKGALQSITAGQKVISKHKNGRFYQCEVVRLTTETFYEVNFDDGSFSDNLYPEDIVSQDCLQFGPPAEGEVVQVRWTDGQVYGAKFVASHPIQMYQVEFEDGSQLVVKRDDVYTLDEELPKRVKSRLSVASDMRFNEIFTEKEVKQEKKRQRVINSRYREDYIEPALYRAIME
G9a block: G9a (human) methyltransferase inhibition. hit rate 8.8% among 350,000. AID 504332. Q96KQ7. G9a H3K9 monomethylation, AlphaScreen, 2 h. Potency, µM (highest dose often 102 µM), for the others: at the top dose activity, negative = inhibition, most hits filed as inhibitors; further: on the % scale 0 is the no-effect control and ±100 the full control effect; nearly all actives have a fitted effect of over 75% in size
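Step 1: enzyme (final 20 nM) with compound, 15 min RT. Step 2: substrate peptide 500 nM and SAM 20 uM, 2 h RT. Step 3: anti-H3K9me1 antibody and AlphaScreen beads, 10 min, then plate read.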
* hit, by the source's call; [ ] = another dose, or the depositor's remark. Hits are enriched below; roughly 12% of the tested compounds scored in any of these assays. The call rests on the fitted dose curve; in most records, active means well fitted curve in the direction sought with a large enough effect; inconclusive means small, poorly fitted or top-dose-only effect, or another doubt; inactive means no such curve, though single readings can be large; an effect the other way counts as inactive or inconclusive. Potency means the concentration at half of the fitted maximal effect.

Screening CCn1c(-c2cc(Br)cc(OC)c2O)nc2cc(S(=O)(=O)N(C)C)ccc21 returned PLK1 PBD inh -12%, BAZ2B inh -13%, HP1b chromo inh 15%, Sfp PPTase inh -9%, JMJD2A Tudor inh -34% and G9a block 45µM*.
`Cc1ccccc1NC(=O)COC(=O)CCc1nc2ccccc2c(=O)[nH]1` gave PLK1 PBD inh -7%, BAZ2B inh -3%, HP1b chromo inh 49%, Sfp PPTase inh 14%, JMJD2A Tudor inh -10% and G9a block 45µM*.
Screening CC(C)C[C@H](NC(=O)[C@H](Cc1ccccc1)C[C@@H](O)[C@H](Cc1ccccc1)NC(=O)OC(C)(C)C)C(=O)N[C@@H](Cc1ccccc1)C(N)=O returned Sfp PPTase inh -12%.
Screening Cc1ccc2oc(=O)n(CC(=O)O)c2c1 returned PLK1 PBD inh 27µM*, BAZ2B inh -2%, HP1b chromo inh 34%, Sfp PPTase inh 4%, JMJD2A Tudor inh -30% and G9a block -41%.
For CC(=O)n1nnc2ccccc21 the results were HP1b chromo inh 15%, Sfp PPTase inh 3% and JMJD2A Tudor inh -5%.
COc1ccc(CCN2CC(=O)NC(=O)C2)cc1OC was read as PLK1 PBD inh -18%.
For O=C(CC1Nc2cccc3cccc(c23)NC1=O)Nc1ccc(F)cc1 (stereo not given) the results were PLK1 PBD inh -1%, BAZ2B inh inconclusive, HP1b chromo inh -13%, Sfp PPTase inh inconclusive, JMJD2A Tudor inh -27% and G9a block inconclusive.
For CCn1c(CSCc2ccccc2)n[nH]c1=S the results were PLK1 PBD inh -5%, BAZ2B inh -25%, HP1b chromo inh 23%, Sfp PPTase inh 10%, JMJD2A Tudor inh 18µM* and G9a block 7.1µM*.
For CCOc1ccc(NC(=O)C(C)N2C(=O)c3ccccc3S2(=O)=O)cc1 (stereo not given) the results were PLK1 PBD inh 0%, BAZ2B inh 11%, HP1b chromo inh 37%, JMJD2A Tudor inh -11% and G9a block -4%.
`Nc1cc(C(=O)N/N=C/c2cccc([N+](=O)[O-])c2)n[nH]c1=O` gave PLK1 PBD inh -4%, BAZ2B inh 56µM*, HP1b chromo inh 81%, Sfp PPTase inh -8%, JMJD2A Tudor inh inconclusive and G9a block inconclusive.
For CCN(CC)C(=O)c1[nH]cnc1C(=O)N[C@H](C)c1ccccc1 the results were PLK1 PBD inh 4%, BAZ2B inh -32%, HP1b chromo inh 21%, JMJD2A Tudor inh 89µM* and G9a block -3%[0.501 µM].
COc1ccc(C2NC(=S)NC3=C2CCCC3=C2SCCS2)cc1 (stereo not given) was read as PLK1 PBD inh -19%, BAZ2B inh 32µM*, HP1b chromo inh -5%, Sfp PPTase inh 16%, JMJD2A Tudor inh -27% and G9a block inconclusive.
Screening CCOc1ccc(-n2c(Cc3cc(=O)[nH]c(=O)[nH]3)nnc2SCc2cccnc2)cc1 returned BAZ2B inh -1%, Sfp PPTase inh 13% and G9a block 56µM*.
For COC(=O)N1CCC2(CC1)CCN(c1cccc(-c3ccccc3)c1)CC2 the results were Sfp PPTase inh inconclusive and G9a block 15%[12.7 µM].
For COc1cc(/C=N/c2oc(C)c(C)c2C#N)cc(Br)c1O the results were PLK1 PBD inh 17%, BAZ2B inh inconclusive, HP1b chromo inh -18%, Sfp PPTase inh -2%, JMJD2A Tudor inh inconclusive and G9a block 10µM*.
`COc1cc2[nH]c(=O)n(Cc3ccc(C(=O)NCCCN4CCN(C)CC4)cc3)c(=O)c2cc1OC` gave PLK1 PBD inh -7%, BAZ2B inh 1%, HP1b chromo inh -3%, Sfp PPTase inh 3%, JMJD2A Tudor inh -25% and G9a block -13%.
`CCOC(=O)COc1ccc(/C=C2/SC(=Nc3ccccc3)N(Cc3cccnc3)C2=O)cc1OC` gave PLK1 PBD inh 0%, BAZ2B inh inconclusive, HP1b chromo inh -13%, Sfp PPTase inh inconclusive, JMJD2A Tudor inh -34% and G9a block inconclusive.
For CC(OC(=O)c1ccc2c(=O)n3c(nc2c1)CCC3)C(=O)Nc1ccc(C(N)=O)cc1 (stereo not given) the results were PLK1 PBD inh 0%, BAZ2B inh 2%, HP1b chromo inh 31%, JMJD2A Tudor inh -11% and G9a block 2%[59 µM].
`CC(NC(=O)CCC(=O)NC(C)C1COc2ccccc2O1)C1COc2ccccc2O1` (stereo not given) gave PLK1 PBD inh -7%, BAZ2B inh 10%, HP1b chromo inh 27%, Sfp PPTase inh 10%, JMJD2A Tudor inh -16% and G9a block 5%[59 µM].
For COc1ccc(-n2c(COc3ccc4c(c3)OCO4)nnc2SCC(=O)O)cc1 the results were PLK1 PBD inh -9%, BAZ2B inh -27%, HP1b chromo inh 21%, Sfp PPTase inh 13%, JMJD2A Tudor inh -21% and G9a block 50µM*.
`COc1ccc(NS(=O)(=O)c2cccc(NC(=O)c3ccc(Cl)nc3)c2)cc1` gave PLK1 PBD inh -5%, BAZ2B inh -24%, HP1b chromo inh 6%, Sfp PPTase inh 14%, JMJD2A Tudor inh -5% and G9a block 22%[12.7 µM].
For COc1ccc(OCc2cc(C(=O)N(C)CCC3CCOCC3)no2)c(Cl)c1 the results were PLK1 PBD inh 27µM*, BAZ2B inh 0%, HP1b chromo inh 0%, Sfp PPTase inh 6%, JMJD2A Tudor inh inconclusive and G9a block 24%.
For COCCOC(=O)C(C#N)c1nc2ccccc2nc1N1CCCC1 (stereo not given) the results were PLK1 PBD inh -28%, BAZ2B inh -32%, HP1b chromo inh -5%, Sfp PPTase inh 14%, JMJD2A Tudor inh -24%[57.1 µM] and G9a block inconclusive.
`CC(C)(c1ccccc1)c1ccc(OCC(O)CNC2CCN(Cc3ccccc3)CC2)cc1` (stereo not given) gave PLK1 PBD inh -9%, BAZ2B inh 50µM*, HP1b chromo inh inconclusive, Sfp PPTase inh 79µM*, JMJD2A Tudor inh 2.8µM* and G9a block 40µM*.
Screening O=C(CN1C(=O)c2ccc([N+](=O)[O-])cc2C1=O)Nc1nccs1 returned PLK1 PBD inh -8%, BAZ2B inh -32%, HP1b chromo inh 12%, Sfp PPTase inh -27%, JMJD2A Tudor inh -14% and G9a block 50µM*.
`CN(C)c1ccc(C(=O)c2ccccc2)cc1` gave PLK1 PBD inh -1%, BAZ2B inh 7%, HP1b chromo inh 35%, Sfp PPTase inh -10%, JMJD2A Tudor inh -7% and G9a block 1%[59 µM].
